The record followed here is publication PMC4336329 (PLoS ONE, 2015).

SMILES strings stand for the structures. Among all 310,000 compounds or so, about 14,000 (4.5%) showed an effect of 50% or more. The effect is printed as a negative number. This excerpt belongs to a sample that is enriched for strong results.
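Also: peak tail current of the secondary pulse compared with the same well before compound.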

Chain of human ether-à-go-go-related gene (hERG) potassium channel (Q12809 whole entry, looked up): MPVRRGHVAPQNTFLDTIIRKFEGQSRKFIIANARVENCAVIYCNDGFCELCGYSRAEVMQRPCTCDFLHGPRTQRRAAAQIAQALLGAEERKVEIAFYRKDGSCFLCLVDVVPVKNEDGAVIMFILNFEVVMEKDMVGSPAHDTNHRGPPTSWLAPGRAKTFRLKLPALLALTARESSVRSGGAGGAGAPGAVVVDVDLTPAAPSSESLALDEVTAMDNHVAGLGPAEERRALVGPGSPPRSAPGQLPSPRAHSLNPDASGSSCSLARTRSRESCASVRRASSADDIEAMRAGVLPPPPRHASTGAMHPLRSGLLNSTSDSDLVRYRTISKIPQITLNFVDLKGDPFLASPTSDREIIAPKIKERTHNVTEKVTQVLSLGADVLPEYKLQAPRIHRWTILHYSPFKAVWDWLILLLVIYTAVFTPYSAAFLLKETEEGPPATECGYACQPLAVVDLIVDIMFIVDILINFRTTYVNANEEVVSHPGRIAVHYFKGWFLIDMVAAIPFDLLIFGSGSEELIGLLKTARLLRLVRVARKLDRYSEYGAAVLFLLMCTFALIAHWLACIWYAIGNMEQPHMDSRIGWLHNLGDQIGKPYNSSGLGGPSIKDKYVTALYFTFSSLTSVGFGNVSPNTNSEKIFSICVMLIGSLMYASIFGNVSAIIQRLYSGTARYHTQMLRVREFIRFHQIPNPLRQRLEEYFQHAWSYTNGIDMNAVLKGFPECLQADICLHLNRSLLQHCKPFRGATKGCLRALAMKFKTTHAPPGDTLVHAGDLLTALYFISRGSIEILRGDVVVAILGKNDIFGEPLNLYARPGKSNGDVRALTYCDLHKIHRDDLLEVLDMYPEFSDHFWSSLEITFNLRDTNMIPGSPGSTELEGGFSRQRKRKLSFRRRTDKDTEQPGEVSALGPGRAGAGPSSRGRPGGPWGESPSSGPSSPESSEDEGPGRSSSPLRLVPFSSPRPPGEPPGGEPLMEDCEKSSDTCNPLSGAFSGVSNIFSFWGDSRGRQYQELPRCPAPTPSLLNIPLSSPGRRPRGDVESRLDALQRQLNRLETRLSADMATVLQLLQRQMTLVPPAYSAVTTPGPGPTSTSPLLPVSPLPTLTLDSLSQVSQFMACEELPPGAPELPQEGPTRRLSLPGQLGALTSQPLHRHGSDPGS

The assay has as its target human ether-à-go-go-related gene (hERG) potassium channel (human, UniProt Q12809). Description: primary screen, population patch clamp on CHO cells stably expressing hERG; higher = less effect of the substance.
As for `Cc1cc(C)n(CCC(=O)Nc2cccc(F)c2)n1`, the “hERG current change (%, negative = inhibition) at 10uM” value was 5.83%.
For `Nc1nc(N2CCN(c3ccccc3)CC2)n[nH]1` the value was 4.2%; for `S=C(NCCCN1CCOCC1)N1CCN(c2cccc(Cl)c2)CC1`, -40.2%; for `CCC(C)(C)n1nnnc1C(c1ccc2ncccc2c1)N1CCN2CCCC2C1` (centres unmarked), -10.8%.
For `O=P(C(=Nc1ccc(Cl)cc1)N1CCOCC1)(N1CCOCC1)N1CCOCC1` the value was -17.6%.
Turning to `CC(=O)c1ccc(Nc2ncnc3c2oc2ccccc23)cc1`, the “hERG current change (%, negative = inhibition) at 10uM” value was 7.05%.
Under `CC(C)(C)c1ccc(C(CC(=O)O)NC(=O)C23CC4CC(CC(C4)C2)C3)cc1` (centres unmarked) stands 17.7%.
Under `CCCCN(CCCC)C(=O)c1sc2nc(N3CCOCC3)c3c(c2c1N)CCCC3` stands 9%.
As for `Cc1[nH]n(-c2cccc(Cl)c2)c(=O)c1-c1ccccc1`, the “hERG current change (%, negative = inhibition) at 10uM” value amounted to 17.1%.
For `Cc1cccc(NC(=O)CSc2nnnn2-c2cccnc2)c1` the value was -6.57%.
Under `COC(=O)c1ccc(C23CC4(C2)[C@H](CN(C)[C@@H]4c2ccccc2)C3c2ccc(Cl)nc2)cc1` (some centres unmarked) stands -28%; under `O=C(CCCOc1ccc(Cl)cc1Cl)N1CCc2ccccc2C1`, 12%.
For the compound `Cc1nn(Cc2ccc(Cl)cc2)c(C)c1NC(=O)c1cc(C(C)C)on1`, the “hERG current change (%, negative = inhibition) at 10uM” value is given as 5.88%.
Turning to `CCc1cccc(C)c1NC(=O)COC(=O)Cc1ccsc1`, the “hERG current change (%, negative = inhibition) at 10uM” value is listed as 10.4%.
For `Cc1ccsc1C(=O)NCc1ccc(Cl)cc1` the value was 11.1%; for `O=C(c1cc2cc([N+](=O)[O-])ccc2oc1=O)N1CCN(c2ncccn2)CC1`, -0.285%; for `O=C(NC1CCCN(Cc2ccc(Cl)cc2)C1)c1ccccc1C(F)(F)F` (centres unmarked), -16.9%.
For the compound `CCCCCCCCCCOC(=O)Cn1c(COc2ccccc2C)[n+](C)c2ccccc21.[Cl-]`, the “hERG current change (%, negative = inhibition) at 10uM” value is listed as -72.5%.
For `CCOc1ccc(/C=C2\SC(=S)N(N3C(=O)C4CC4C3=O)C2=O)cc1` (centres unmarked) the value was 15.4%; for `Cc1ccc(NCc2nnc(SCC(=O)Nc3ncc(C)s3)n2CC2CCCO2)c(C)c1` (centres unmarked), -12.4%; for `O=C(Nc1ccc(F)cc1)NC1CCN(Cc2ccccc2)CC1`, -36.7%.
Under `Cc1ccc(-n2ncc(C(=O)N3CCN(C(=O)c4ccco4)CC3)c2C2CCN(C(=O)OC(C)(C)C)CC2)cc1C` stands 0.366%; under `O=C(/C=C/c1ccc(Cl)c(Cl)c1)NCCCn1ccnc1`, -41.7%; under `CCc1ccc(OCC(=O)O/N=C(\N)Cc2ccc([N+](=O)[O-])cc2)cc1`, -53.9%.
Take `O=C(Cc1cccc2ccccc12)N1CC[C@@]2(O)CCCC[C@H]2C1`: the “hERG current change (%, negative = inhibition) at 10uM” value was 12.5%.
For `S=c1[nH]nc(-c2ccccc2)n1/N=C/c1ccc(-c2ccccc2Cl)o1`, the “hERG current change (%, negative = inhibition) at 10uM” value is on record as 25.4%.
For `O=c1c(C=NCCCn2ccnc2)c(-c2ccccc2)[nH]n1-c1nc2ccccc2s1` the value was -71.4%.
In the case of `CC1CCC(CN2C(Nc3ccccc3)=NC[C@@H]2C)CC1` (some centres unmarked), the “hERG current change (%, negative = inhibition) at 10uM” value is recorded as -9.6%.
For `COc1ccc(N2CC(C(=O)N3CCC4(CC3)CC(=O)c3ccccc3O4)CC2=O)cc1` (centres unmarked) the value was -78.1%; for `COc1ccc(CC2(CO)CCN(Cc3nc(C(C)C)cs3)CC2)cc1`, -48.4%.
For `O=S(=O)(c1ccccc1)c1nc(-c2ccccc2)oc1NCCCN1CCOCC1` the value was -43.9%; for `Cn1c(=O)cc(SCC(=O)N2CCC3(CC2)OCCO3)c2ccccc21`, -1.64%.
Under `CCCC(=O)Nc1ccc(C(=O)N/N=C/c2cccnc2)cc1` stands -8.24%; under `O=C1CCCc2ccccc2N1Cc1ccc(Cl)cc1Cl`, -18.2%.
In the case of `O=C(CCCc1ccccc1)NCCS(=O)(=O)N1CCN(c2ccccc2F)CC1`, the “hERG current change (%, negative = inhibition) at 10uM” value is recorded as -18.5%.
For `Cc1ccccc1CC1(CO)CCCN(C(=O)c2cccc(Cl)c2)C1` (centres unmarked), the “hERG current change (%, negative = inhibition) at 10uM” value is given as 1.01%.
Under `CSc1nc(NCC(C)O)c2c3c(sc2n1)CN(C)CC3` (centres unmarked) stands -42%; under `Cc1ccc(C2NC(=O)c3c(sc4c3CCN(C)C4)N2)s1` (centres unmarked), -36.8%; under `O=C(Nc1ccc(CN2CCOCC2)cc1)c1cc2ccccc2o1`, -50.2%.
As to `CCOC(=O)/C(=N\Nc1cc(Cl)ccc1Cl)N1CCN(C)CC1`, the “hERG current change (%, negative = inhibition) at 10uM” value was -16.9%.
For `CCc1ccc(Sc2cc(C(=O)NCCN3CCOCC3)c3ccccc3n2)cc1` the value was -56.2%; for `CC(=O)N(Cc1ccccc1)c1ccccc1C(=O)O`, 13.1%.
`O=C(NCc1ccco1)c1cc2ccccc2o1`: the “hERG current change (%, negative = inhibition) at 10uM” value was 11.8%.
For `c1csc(C2C3=C(Nc4ncnn42)c2ccccc2OC3)c1` (centres unmarked) the value was 11.4%; for `N=c1c2c3c(sc2ncn1CCN1CCOCC1)CCCCC3`, -42.9%.
Under `Cc1nc2ccccc2n1Cc1ccc(Cl)cc1` stands -2.56%; under `O=[N+]([O-])c1cccc(-c2c[n+]3c(n2-c2ccccc2)SCC3)c1.[Br-]`, -42.3%; under `O=[N+]([O-])c1ccc(N=Nc2ccc(O)cc2O)cc1`, 28.4%.
Under `O=c1[nH]c(=S)n(CCC2=CCCCC2)c(O)c1/C=N/Nc1ccccc1` stands -7.83%; under `CCOCCCNC(=O)C1CCN(c2cc(C)nc3c(-c4ccc(OC)c(OC)c4)c(C)nn23)CC1`, -7.5%; under `O=C(O)C(=O)O.O=C(c1ccccc1)c1ccc(OCC(O)CNCc2cccc(Cl)c2)cc1` (centres unmarked), -60.3%.
For the compound `NC(=O)C1(N2CCCCC2)CCN(Cc2ccc(Br)cc2)CC1`, the “hERG current change (%, negative = inhibition) at 10uM” value is reported as -51%.
For `Cc1ccc(CC(=O)Nc2ncc([N+](=O)[O-])s2)cc1` the value was 32.5%; for `Cc1ccc(Nc2nc(N)nc(CCl)n2)c(C)c1`, 16.1%.
As to `Cc1ccc(-n2c(Cc3noc4ccccc34)n[nH]c2=S)cc1`, the “hERG current change (%, negative = inhibition) at 10uM” value is 8.59%.
Under `COc1cc([N+](=O)[O-])ccc1NC(=O)CN1CCN(C(=O)c2ccco2)CC1` stands -78.4%; under `COC(=O)c1cc(S(=O)(=O)NCC2CCN(CCc3cccs3)CC2)c[nH]1`, -51.1%.
`Cc1cc(CN(C)C(=O)c2ccc(OC3CCN(CCc4ccccc4)CC3)cc2)on1`: the “hERG current change (%, negative = inhibition) at 10uM” value is given as -74.1%.
For `COc1ccc(C(=O)NC(=S)Nc2ccccc2F)cc1` the value was 9.53%; for `CC(C)C(=O)N/N=C/c1ccc(OCc2ccccc2)cc1`, 17.8%.
As to `CSc1nc(Cc2ccc(Cl)cc2)nc2ccccc12`, the “hERG current change (%, negative = inhibition) at 10uM” value amounted to -16.7%.
Under `Cc1ccc(CN2CCN(Cc3cnn(-c4ccc(Cl)cc4)c3)CC2CCO)o1` (centres unmarked) stands -69.8%.
